Source: PubChem
USP17 inh = blocks human USP17 ubiquitin-rhodamine cleavage. purified USP17, Ub-rhodamine cleavage fluorescence, 3 h. inhibition, % at 50 µM. 6.5% of 47,000 active. A8MUK1
USP30 block = inhibitors of human USP30 deubiquitinase. Q70CQ3. purified USP30, Ub-rhodamine cleavage fluorescence. inhibition, % at 25 µM. 5.3% of 47,000 active. AID 1645860
USP28 inh = inhibitors of human USP28 deubiquitinase; Q96RU2; purified USP28, Ub-rhodamine cleavage fluorescence, 30 min; inhibition, % at 25 µM; 3% of 47,000 active; AID 1645857
OTUD3 block = blocks human OTUD3 ubiquitin-rhodamine cleavage; Q5T2D3; purified OTUD3, Ub-rhodamine fluorescence, 2 h; inhibition, % at 25 µM; 0.7% of 47,000 active; AID 1645858
USP8 inh = blocks human USP8 ubiquitin-rhodamine cleavage; P40818; purified USP8, Ub-rhodamine cleavage fluorescence, 30 min; inhibition, % at 20 µM; 4.2% of 47,000 active
An asterisk follows results filed as active; . = no result shown. Hits are enriched below; roughly 13% of the tested compounds scored in any of these assays. Rule as the data show it: active = inhibition above about 30%; inactive = the rest.

SMILES	USP17 inh	USP30 block	USP28 inh	OTUD3 block	USP8 inh
CC(C)(C)NC(=O)CN1C(=O)COc2cc(S(=O)(=O)N3CCCC3)ccc21	2	-8	4	21	0
COc1cc(NC(=O)Cn2c(=O)n(CC3CCC(C(=O)NC4CCCC4)CC3)c(=O)c3ccccc32)cc(OC)c1 (configuration not stated)	61*	44*	28	43*	9
Cc1cc(C)c2c(N)c(C(=O)Nc3ccccc3Br)sc2n1	77*	.	.	-2	4
O=C(COc1ccc(Cl)cc1Cl)Nc1ccc2sccc2c1	41*	46*	0	-3	4
COCCN1CCOCC2(C1)CN(C(=O)CC1CC1)CCO2 (configuration not stated)	0	16	7	14	-25
COCCNC(=O)c1cccc2c1C(=O)N(C1CCCCC1)C2	11	29	13	14	0
CC1CCCCN1c1nc(F)c2c(c1F)S(=O)(=O)CCN2Cc1ccccc1 (configuration not stated)	57*	-24	9	7	89*
Cc1ccc(-n2nnnc2CNC(=O)Nc2ccccc2)cc1C	-14	-12	2	-4	-6
COc1ccc(C(=O)OCC(=O)N2CCC(Cc3ccccc3)CC2)cc1[N+](=O)[O-]	11	46*	36*	7	-18
CSc1ncc2c(=O)n(CC(=O)Nc3cc(Cl)ccc3C)cnc2n1	-145	.	.	-1	-22
Cc1ccc(C)c(CN2C(=O)c3ccccc3S(=O)c3ccc(C(=O)N4CCN(c5ccccn5)CC4)cc32)c1 (configuration not stated)	18	39*	24	7	30
Cc1nc2c(C)cccn2c(=O)c1Cc1nnc(SCC(=O)Nc2ccccc2)n1C	36*	33*	-4	-5	0
CC(C(=O)NCc1ccccc1)N1CCc2ccccc21 (configuration not stated)	-5	-3	-7	-2	-6
CCOc1ccc(CC(=O)Nc2ccc(-c3cn4cccnc4n3)cc2)cc1	68*	-22	44*	-6	40*
COc1ccc(-c2nc3ccccc3o2)cc1NC(=O)c1cccs1	8	-30	-6	-2	0
O=C1c2ccccc2S(=O)(=O)N1Cc1ccc2nonc2c1	9	15	37*	16	16
Cc1ccc(-c2cn(CC(=O)NCc3ccc(F)cc3)c(=O)o2)cc1	-3	-6	-6	-2	18
N#Cc1cccc(NC(=O)c2ccc(S(=O)(=O)N3CCOCC3)cc2)c1	11	9	6	7	2
COc1cc(NC(=O)COC(=O)Cn2cnc3ccccc32)cc(OC)c1	-3	1	51*	-3	-5
Cc1cccc(C)c1NC(=O)C1(NC(=O)c2ccc(Br)cc2)CCCCC1	35*	26	9	16	43*
COc1ccc2nc(NC(=O)C(CC(C)C)NS(=O)(=O)c3ccc4c(c3)CCN4C(C)=O)sc2c1 (configuration not stated)	74*	5	10	2	13
N#Cc1ccc(OCC(=O)Nc2ccc(F)c(S(=O)(=O)N3CCOCC3)c2)cc1	-18	-15	-8	-8	-192
C=C1CCC[C@]2(C)C[C@H]3OC(=O)C(CN(C)C[C@@H](O)c4cccc(O)c4)[C@H]3C[C@@H]12 (some centres not stated)	-16	-53	-10	-9	-5
Cc1cc2nc(-c3ccc(SCc4ccccn4)nc3)[nH]c2cc1C	57*	26	24	-9	6
Fc1ccc(-c2ccc(SCc3nc(-c4ccc(Cl)cc4)no3)nn2)cc1	-37	-43	-14	-17	-3
SMILES	USP17 inh	USP30 block	USP28 inh	OTUD3 block	USP8 inh
Cc1nc(N2CCCC2)ncc1-c1cc(=O)[nH]c(Nc2ccc(Cl)cc2Cl)n1	16	27	8	8	1
c1ccc2oc(CN3CC[C@H](c4nnc(-c5ccncc5)o4)C3)cc2c1	-37	-65	-11	-9	34*
Cc1nc2cc(C(=O)NCCC3=CCCCC3)ccc2n1-c1cccc(F)c1	8	73*	40*	6	6
Cc1cc(-c2cncnc2-c2ccc(CNC(=O)Cc3ccc(F)cc3)cc2)on1	14	1	0	13	2
CSc1ccc(CCNC(=O)CCc2nc3cccnc3n2Cc2ccccc2)cc1	2	-30	-2	0	5
COc1ccccc1CC(=O)Nc1nc2ccccc2[nH]1	60*	15	3	-2	10
CC(C)c1ccc(N2CCN(Cc3cccnc3)C2=O)cc1	1	19	14	8	0
